Reference: the supplement of paper PMC11732987, “Enantioselective OTUD7B fragment discovery through chemoproteomics screening and high-throughput optimisation” (Communications Chemistry, 2025)

Tests used:
Assay in all cases: log2 ratio of Biotin-Ahx-Ub-VS probe labelling (fragment/DMSO); higher = less target engagement (more negative = stronger competition), active = hit call of the paper (q ≤ 0.05, log2 ratio ≤ -1)
Settings in all cases: compound concentration: 200 uM; treatment time: 3 h
USP19 = target: T1, USP19 (UniProt O94966)
T1 sequence (whole entry): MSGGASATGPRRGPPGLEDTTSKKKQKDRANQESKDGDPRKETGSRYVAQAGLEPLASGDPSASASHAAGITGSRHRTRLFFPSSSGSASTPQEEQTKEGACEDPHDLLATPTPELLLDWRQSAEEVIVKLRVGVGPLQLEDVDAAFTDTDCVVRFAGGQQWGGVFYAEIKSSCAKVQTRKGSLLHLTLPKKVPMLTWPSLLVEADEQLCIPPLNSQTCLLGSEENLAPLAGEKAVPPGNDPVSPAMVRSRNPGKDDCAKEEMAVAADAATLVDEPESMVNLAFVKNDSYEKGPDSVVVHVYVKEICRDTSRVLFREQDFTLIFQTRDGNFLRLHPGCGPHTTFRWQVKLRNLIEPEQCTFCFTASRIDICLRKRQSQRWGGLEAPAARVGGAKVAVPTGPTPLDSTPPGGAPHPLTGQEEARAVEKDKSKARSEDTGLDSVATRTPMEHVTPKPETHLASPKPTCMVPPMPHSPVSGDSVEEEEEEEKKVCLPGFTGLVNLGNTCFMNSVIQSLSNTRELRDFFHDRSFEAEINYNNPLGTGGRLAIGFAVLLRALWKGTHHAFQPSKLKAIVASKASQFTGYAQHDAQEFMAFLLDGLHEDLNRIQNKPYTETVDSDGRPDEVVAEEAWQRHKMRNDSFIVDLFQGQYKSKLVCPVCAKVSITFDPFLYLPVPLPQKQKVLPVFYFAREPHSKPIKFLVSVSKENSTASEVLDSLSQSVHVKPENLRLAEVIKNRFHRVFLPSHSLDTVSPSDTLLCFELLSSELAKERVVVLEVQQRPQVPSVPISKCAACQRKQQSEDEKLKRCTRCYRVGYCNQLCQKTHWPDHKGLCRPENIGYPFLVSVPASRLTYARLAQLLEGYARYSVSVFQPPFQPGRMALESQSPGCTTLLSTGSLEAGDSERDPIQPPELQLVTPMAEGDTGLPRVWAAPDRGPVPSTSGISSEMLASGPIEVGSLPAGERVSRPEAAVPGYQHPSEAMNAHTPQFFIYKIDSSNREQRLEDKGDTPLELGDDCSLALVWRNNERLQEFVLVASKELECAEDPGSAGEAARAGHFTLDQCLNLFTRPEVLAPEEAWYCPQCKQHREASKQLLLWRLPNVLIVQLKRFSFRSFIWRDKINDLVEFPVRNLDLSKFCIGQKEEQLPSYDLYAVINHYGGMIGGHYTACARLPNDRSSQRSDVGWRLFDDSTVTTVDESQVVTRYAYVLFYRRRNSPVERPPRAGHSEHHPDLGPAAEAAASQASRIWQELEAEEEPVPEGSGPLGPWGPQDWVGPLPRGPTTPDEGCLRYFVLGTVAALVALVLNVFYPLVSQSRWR
In short: (§1)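 HEK293T lysate, 495 µg per sample in Tris/CHAPS/IGEPAL buffer with protease inhibitors, was treated in triplicate with fragment at 200 µM or vehicle for 3 h and then with Biotin-Ahx-Ub-VS at 0.5 µM final for 1 h. Labelled DUBs were NeutrAvidin-enriched, digested with LysC and trypsin, and run by diaPASEF LC-MS/MS. Spectronaut label-free quantities were global-median-normalised, and values are average log2 fragment/vehicle ratios by unpaired t-test on proteins with ≥2 unique peptides.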

USP24 = USP24 (UniProt Q9UPU5)
In short: as §1

USP25 = target: T2, USP25 (UniProt Q9UHP3)
T2 sequence (whole entry): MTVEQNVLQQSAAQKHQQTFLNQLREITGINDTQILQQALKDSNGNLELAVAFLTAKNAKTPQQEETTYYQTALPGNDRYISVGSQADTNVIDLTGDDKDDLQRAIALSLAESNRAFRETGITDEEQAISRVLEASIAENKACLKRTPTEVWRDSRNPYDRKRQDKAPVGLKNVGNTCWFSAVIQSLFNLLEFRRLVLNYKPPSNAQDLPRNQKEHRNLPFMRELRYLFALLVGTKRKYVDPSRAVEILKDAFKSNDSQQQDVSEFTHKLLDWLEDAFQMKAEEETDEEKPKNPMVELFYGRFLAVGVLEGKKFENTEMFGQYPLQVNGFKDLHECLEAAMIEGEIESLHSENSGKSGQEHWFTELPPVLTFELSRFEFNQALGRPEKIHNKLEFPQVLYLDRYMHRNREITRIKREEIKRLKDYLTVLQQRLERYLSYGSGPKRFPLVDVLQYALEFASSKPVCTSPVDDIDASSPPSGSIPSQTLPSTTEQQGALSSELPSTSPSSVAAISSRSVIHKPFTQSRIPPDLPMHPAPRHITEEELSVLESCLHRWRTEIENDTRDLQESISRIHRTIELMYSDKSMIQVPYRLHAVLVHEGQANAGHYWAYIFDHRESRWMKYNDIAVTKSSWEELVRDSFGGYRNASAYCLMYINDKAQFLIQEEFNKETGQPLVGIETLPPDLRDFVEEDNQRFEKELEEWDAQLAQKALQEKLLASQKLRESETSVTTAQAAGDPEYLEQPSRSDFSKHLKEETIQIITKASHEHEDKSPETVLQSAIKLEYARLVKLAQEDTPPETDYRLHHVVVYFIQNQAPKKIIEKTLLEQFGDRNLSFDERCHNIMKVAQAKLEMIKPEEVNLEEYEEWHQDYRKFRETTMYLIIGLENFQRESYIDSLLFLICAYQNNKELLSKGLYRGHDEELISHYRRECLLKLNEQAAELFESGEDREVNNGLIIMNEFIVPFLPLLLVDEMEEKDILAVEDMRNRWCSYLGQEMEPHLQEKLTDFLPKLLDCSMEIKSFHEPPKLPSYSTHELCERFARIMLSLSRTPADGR
In short: as §1

USP28 = target: T3, USP28 (UniProt Q96RU2)
T3 sequence (whole entry): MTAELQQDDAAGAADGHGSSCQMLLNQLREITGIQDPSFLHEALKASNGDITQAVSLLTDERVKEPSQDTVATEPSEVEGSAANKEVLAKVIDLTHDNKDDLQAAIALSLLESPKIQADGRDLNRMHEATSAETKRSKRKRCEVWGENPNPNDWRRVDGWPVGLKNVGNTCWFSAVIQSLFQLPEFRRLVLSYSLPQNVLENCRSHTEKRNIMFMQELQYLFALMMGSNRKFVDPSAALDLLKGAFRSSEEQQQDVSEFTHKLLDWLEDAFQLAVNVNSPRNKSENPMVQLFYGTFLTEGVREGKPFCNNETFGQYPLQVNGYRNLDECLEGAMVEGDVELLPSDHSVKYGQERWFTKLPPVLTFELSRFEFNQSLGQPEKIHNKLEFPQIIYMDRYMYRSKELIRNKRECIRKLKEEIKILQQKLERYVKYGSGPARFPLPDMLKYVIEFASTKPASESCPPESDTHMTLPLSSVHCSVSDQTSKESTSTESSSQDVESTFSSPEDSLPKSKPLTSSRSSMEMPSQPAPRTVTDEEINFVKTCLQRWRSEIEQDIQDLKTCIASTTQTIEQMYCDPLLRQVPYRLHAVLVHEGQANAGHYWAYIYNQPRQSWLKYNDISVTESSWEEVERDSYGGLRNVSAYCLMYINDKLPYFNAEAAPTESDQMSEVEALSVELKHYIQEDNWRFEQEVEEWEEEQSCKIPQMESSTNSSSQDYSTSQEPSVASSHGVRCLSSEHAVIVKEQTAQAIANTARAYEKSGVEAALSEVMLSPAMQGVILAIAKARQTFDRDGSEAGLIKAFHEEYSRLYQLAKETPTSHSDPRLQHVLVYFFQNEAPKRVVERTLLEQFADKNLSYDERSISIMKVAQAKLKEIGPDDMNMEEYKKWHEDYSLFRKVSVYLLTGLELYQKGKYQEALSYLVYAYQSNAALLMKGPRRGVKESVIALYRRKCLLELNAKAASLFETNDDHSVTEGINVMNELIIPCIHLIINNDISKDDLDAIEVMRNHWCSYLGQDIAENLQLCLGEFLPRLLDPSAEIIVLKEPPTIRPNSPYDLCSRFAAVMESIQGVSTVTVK
In short: as §1

Measured: log2 ratio of Biotin-Ahx-Ub-VS probe labelling

Chain of USP24 (Q9UPU5 whole entry): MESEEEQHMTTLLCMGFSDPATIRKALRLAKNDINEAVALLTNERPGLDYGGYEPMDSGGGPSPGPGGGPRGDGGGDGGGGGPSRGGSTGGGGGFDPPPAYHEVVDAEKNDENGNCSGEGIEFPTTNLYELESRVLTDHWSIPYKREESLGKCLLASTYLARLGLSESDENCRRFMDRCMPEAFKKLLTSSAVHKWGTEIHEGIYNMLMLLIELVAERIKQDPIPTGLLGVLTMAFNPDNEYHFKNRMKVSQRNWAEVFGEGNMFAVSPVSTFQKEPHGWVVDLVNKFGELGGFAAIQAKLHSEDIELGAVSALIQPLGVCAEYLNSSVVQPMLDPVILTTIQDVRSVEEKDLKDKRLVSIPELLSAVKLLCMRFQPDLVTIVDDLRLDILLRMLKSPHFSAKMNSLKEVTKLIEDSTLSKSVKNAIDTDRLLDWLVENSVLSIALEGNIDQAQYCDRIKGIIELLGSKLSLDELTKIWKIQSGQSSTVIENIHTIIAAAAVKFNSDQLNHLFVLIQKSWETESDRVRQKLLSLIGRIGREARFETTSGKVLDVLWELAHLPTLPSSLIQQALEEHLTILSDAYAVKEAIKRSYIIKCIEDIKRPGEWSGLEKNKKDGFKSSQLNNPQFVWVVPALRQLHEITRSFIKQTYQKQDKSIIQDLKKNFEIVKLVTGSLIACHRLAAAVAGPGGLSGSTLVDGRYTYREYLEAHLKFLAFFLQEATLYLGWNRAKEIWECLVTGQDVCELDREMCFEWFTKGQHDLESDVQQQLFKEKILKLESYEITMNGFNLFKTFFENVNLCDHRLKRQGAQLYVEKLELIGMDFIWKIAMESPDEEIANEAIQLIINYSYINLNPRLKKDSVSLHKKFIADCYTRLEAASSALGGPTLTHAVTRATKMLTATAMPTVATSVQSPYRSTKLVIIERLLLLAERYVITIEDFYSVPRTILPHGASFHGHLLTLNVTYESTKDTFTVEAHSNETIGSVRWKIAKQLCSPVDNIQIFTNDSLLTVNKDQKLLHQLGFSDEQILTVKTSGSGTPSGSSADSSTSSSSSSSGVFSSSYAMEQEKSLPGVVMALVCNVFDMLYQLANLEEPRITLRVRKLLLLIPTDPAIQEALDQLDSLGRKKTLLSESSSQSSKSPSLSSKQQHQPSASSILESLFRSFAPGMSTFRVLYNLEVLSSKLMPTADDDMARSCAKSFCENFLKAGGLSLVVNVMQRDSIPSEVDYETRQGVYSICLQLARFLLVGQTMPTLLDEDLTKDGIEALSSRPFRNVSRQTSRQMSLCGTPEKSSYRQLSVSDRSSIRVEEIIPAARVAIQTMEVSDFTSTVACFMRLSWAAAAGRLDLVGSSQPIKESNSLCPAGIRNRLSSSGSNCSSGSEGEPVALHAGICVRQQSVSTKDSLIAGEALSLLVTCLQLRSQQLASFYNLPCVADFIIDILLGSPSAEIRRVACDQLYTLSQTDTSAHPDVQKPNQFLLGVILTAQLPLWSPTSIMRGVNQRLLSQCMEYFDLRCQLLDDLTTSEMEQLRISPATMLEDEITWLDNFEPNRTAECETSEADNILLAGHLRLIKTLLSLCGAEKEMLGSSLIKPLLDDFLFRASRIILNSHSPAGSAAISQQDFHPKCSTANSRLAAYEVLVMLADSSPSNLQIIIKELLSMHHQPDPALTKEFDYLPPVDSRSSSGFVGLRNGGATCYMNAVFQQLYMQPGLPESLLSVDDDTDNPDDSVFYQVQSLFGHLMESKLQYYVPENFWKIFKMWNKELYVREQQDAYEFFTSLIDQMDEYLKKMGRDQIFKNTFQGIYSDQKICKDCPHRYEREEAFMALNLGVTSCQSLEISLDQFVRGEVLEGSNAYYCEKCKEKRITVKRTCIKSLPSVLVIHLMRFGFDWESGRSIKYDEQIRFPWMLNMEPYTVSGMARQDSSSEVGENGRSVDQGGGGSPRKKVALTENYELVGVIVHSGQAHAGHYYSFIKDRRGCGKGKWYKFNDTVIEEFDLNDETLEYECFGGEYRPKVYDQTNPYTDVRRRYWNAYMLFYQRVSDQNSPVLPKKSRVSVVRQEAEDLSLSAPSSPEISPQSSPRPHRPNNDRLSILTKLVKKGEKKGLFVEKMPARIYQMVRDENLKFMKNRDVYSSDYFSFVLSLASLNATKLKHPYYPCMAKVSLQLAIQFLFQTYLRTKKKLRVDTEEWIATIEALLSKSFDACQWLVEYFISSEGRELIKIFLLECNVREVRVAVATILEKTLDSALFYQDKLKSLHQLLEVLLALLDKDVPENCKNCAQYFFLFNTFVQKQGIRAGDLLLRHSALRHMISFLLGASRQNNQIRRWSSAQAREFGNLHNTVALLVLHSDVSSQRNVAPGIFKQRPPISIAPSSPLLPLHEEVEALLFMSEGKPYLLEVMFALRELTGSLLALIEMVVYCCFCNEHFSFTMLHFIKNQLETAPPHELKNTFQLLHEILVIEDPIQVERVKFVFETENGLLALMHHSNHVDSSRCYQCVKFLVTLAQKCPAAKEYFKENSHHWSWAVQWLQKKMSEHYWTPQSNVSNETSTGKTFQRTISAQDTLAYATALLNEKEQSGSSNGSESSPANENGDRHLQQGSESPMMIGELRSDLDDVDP

CC1CCc2onc(CNC(=O)CCl)c2C1 (centres undefined)
inactive: USP19 0.0516 | USP24 0.0469 | USP25 0.00198 | USP28 -0.19
